# Screens (PubChem)
# This is a sample that favours compounds with a hit; in the whole collection about 5.5% have one here.
# Integrin act MD: integrin-mediated muscular dystrophy alleviation activation; alpha7betagal myoblasts, beta-gal FDG fluorescence, 48 h; Potency, µM (highest dose often 38.3 µM), for the others: top-dose activation, hits mostly activators; 350,000 tested, 0.064% active; AID 624291;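 also: 100% = response of the positive control SU9516; nearly all actives have a fitted effect of over 60% in size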
#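 alpha7betagal+/- myoblasts (passage 13, 250/well) treated 48 h at 37C with compounds at 1:260 dilution of DMSO stock. Lysed, then beta-galactosidase activity read as FDG fluorescence (ex 480/em 540) after 30 min, with pre-read for autofluorescence.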
# Chronic BCR inh: chronic active BCR signaling inhibition; Potency, µM (series often up to 46.1 µM), for inactives: at the highest dose activity change, negative = inhibition, most hits filed as inhibitors; ABC-DLBCL IkBa-CBG/CBR reporter, luminescence ratio, 4 h; 340,000 tested, 0.05% active; active = well fitted inhibition curve with a large enough effect in the signal ratio, with a control signal flat, not every such curve was filed as active; inconclusive = small, poorly fitted or top-dose-only effect, or effect the other way, or a change in a side signal; the % refers to the signal ratio;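 also: plate controls were basal doxycycline-induced cells for no effect and cells given 10 µM MG132 for full effect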
#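 TMD8 human ABC-DLBCL cells with doxycycline-inducible IκBα–green luciferase fusion and unfused red luciferase, in 0.5% FBS medium; compounds up to 46 uM, 4 h at 37C. Green/red luminescence ratio, filter-overlap corrected, fitted to concentration-response curves.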
# VP16 counter: inhibits Gal4-VP16 luciferase reporter, ROR gamma counter-screen; Potency, µM (series often up to 53.6 µM), for the others: top-dose activity, negative = inhibition, hits mostly inhibitors; Drosophila S2 Gal4-VP16 UAS-luciferase, luminescence, 20 h; 310,000 tested, 3.5% active;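 also: Gal4-VP16 expression switched on by copper sulfate through the metallothionein promoter; % is scaled to controls: 0 for no effect and ±100 for the full control effect; nearly all actives have a fitted effect of over 50% in size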
# RORg inh: inhibitors of mouse ROR gamma transcriptional activity; 310,000 tested, 5.4% active; Potency, µM (highest dose often 53.6 µM), without a hit: at the highest dose activity change, negative = inhibition, actives largely listed as inhibitors; AID 2551; Drosophila S2 Gal4-RORgamma UAS-luciferase reporter, 20 h; also: % is scaled to controls: 0 for no effect and ±100 for the full control effect; nearly all actives have a fitted effect of over 60% in size
# Target sequence (P51450 whole entry, looked up, the tested form may be a part): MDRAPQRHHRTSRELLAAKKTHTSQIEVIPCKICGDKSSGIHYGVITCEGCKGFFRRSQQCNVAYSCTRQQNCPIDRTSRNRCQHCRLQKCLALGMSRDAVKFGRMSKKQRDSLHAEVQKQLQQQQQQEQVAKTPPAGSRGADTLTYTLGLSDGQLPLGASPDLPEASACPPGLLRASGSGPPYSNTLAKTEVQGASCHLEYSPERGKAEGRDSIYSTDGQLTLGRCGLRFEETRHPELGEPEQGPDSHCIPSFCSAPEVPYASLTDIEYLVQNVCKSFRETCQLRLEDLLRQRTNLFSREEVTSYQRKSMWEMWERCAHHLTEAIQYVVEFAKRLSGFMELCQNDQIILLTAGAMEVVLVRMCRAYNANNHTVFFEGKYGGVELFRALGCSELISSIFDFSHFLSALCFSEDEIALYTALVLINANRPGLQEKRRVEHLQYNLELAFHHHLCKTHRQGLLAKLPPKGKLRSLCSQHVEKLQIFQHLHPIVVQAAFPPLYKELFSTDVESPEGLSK
#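 Compounds are pin-transferred onto Drosophila Schneider cells expressing a copper-inducible Gal4–ROR gamma transactivation domain fusion. After 1 hr, copper sulfate is added to 700 uM final; luciferase is read 20 hr later.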
# Mito fusion act: mitochondrial division inhibition or fusion activation | S. cerevisiae fusion-defective mutant growth rescue, CellTiterGlo 48 h | Potency, µM (top dose mostly 46.1 µM), inactives show at the highest dose growth rescue (activation), usual class: activators | 320,000 tested, 0.23% active; also: % of control where 0% means no effect; nearly all actives have a fitted effect of over 45% in size
#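 Luminescent cell viability in 1536-well qHTS format served as the measure of rescued growth in ts fusion-mutant S. cerevisiae cultured on non-fermentable YPEG for 48 hours at 37C.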
# uPA generation: cell surface uPA generation inhibition. cell surface uPA generation assay, qHTS. Potency, µM (top dose mostly 38.3 µM), for inactives: top-dose activity change, negative = inhibition, usual class: inhibitors. 330,000 tested, 0.31% active. AID 540303; active = well fitted inhibition curve with a large enough effect; inconclusive = small, poorly fitted or top-dose-only effect; inactive = no such curve, though single readings can be large or run the other way; tested in mouse RAW 264.7 cells; also: % is scaled to controls: 0 for no effect and ±100 for the full control effect; nearly all actives have a fitted effect of over 55% in size
# Active calls of the source: *; ? = inconclusive; nt = not tested or not shown; [ ] = remark or other dose. Unless noted, calls follow the shape of the dose curve; as a rule, active = well fitted curve in the direction sought with a large enough effect; inconclusive = small, poorly fitted or top-dose-only effect, or another doubt; inactive = no such curve, though single readings can be large; an effect the other way counts as inactive or inconclusive. Potency is read from the fitted curve at half-maximal effect.
SMILES,Integrin act MD,Chronic BCR inh,VP16 counter,RORg inh,Mito fusion act,uPA generation
O=C(O)c1cc(N/N=C/c2c(O)ccc3ccccc23)ccc1Cl,3.0%,?,-23.1%,20.2%,-8.0%,2.6%
C=C(C)C1Cc2c(C)nn(-c3ccccn3)c2C1 (stereo not given),-5.7%,15.7%,?,12.6µM*,-2.2%,3.9%
NC(N)=NCC1COc2ccccc2O1 (stereo not given),nt,nt,-9.7%,12.9%,nt,nt
O=C(N/N=C/c1cccnc1)c1sc2ccccc2c1Cl,-27.3%,?,25.1µM*,12.6µM*,-0.6%,3.2%
CCC(Sc1nc2ccccc2o1)C(=O)Nc1nnc(C)s1 (stereo not given),?,?,?,12.6µM*,?,-5.0%
C/C(=N/NC(=S)Nc1cccc(C)c1)c1cccc([N+](=O)[O-])c1,22.4%,?,10µM*,2.82µM*,1.0%,-12.2%
CC1=CC(=O)NS(=O)(=O)O1,nt,nt,-11.1%,16.8%,nt,nt
COc1cc(C(=O)N(C)CCOc2ccccc2)ccc1OCC(=O)Nc1cccc(C(F)(F)F)c1,-42.0%,-19.9%,nt,nt,6.4%,-2.3%
COc1ccc(C/C(C)=N/NC(=O)c2ccc(Cl)cc2)cc1,?,?,?,11.2µM*,3.0%,-1.0%
CCOC(=O)c1c(C)n(-c2ccc(C)cc2)c2ccc(OCC(O)CNCCCO)cc12 (stereo not given),-68.7%,-1.5%,?,7.08µM*,-5.1%,-0.6%
O=C(Nc1ccc(N2CCOCC2)c(Cl)c1)c1cccnc1,11.1%,-7.4%,17.5%,12.0%,-2.0%,-0.7%
Cc1c(C(=O)Nc2nc3ccccc3[nH]2)oc2ccc(Br)cc12,17.7%,-5.2%,4.47µM*,5.62µM*,10.5%,-0.8%
Cc1ccc(NC(=O)COc2nsnc2N2CCOCC2)cc1Cl,-34.1%,5.0%,0.8%,-29.7%,-13.9%,-1.2%
Cc1cc2oc(=O)cc(CN3CCN(C/C=C/c4ccccc4)CC3)c2cc1O,nt,?,35.5µM*,?,1.5%,nt
COc1ccc(-c2nnc(-c3ccc(N(C)C)cc3)o2)cc1,3.1%[7.66 µM],nt,-25.9%,0.794µM*,2.4%,nt
COc1ccc2nc(C)cc(SCC(=O)N/N=C/c3ccc(O)cc3O)c2c1,-20.5%,?,?,17.8µM*,0.1%,-11.4%
O=C(c1ccc(Cl)cc1Cl)c1ncc(C(F)(F)F)cc1Cl,0.0%,-13.7%,1.6%,-0.4%,-0.3%,nt
O=C(N/N=C/c1ccco1)C1CCCC1,1.9%,1.4%,-1.0%,-13.6%,1.9%,3.8%
Cn1cc(/C=C(\C#N)C(=O)Nc2ncc(Cc3cccc(Cl)c3)s2)c2ccccc21,nt,-22.5%,1.41µM*,3.16µM*,5.5%,nt
O=C(CSc1nnnn1C1CC2CCC1C2)Nc1ccnc2ccccc12 (stereo not given),-13.1%,-0.8%,0.0022µM*,?,21.3%,-12.6%
CC(NC(=O)/C(C#N)=C/c1ccco1)c1ccccc1 (stereo not given),-8.3%,0.0%,?,-9.1%,-3.2%,1.0%
COC(=O)C1=C(C)NC(=S)NC1c1ccc(-c2cccc(Cl)c2)o1 (stereo not given),5.9%,-4.3%,?,14.1µM*,?,10.4%
O=C(Nc1nnc(-c2ccco2)o1)c1ccc2ccccc2c1,-17.1%,-11.4%,1.12µM*,1.41µM*,12.6µM*,-2.8%
CCN1C(=O)c2cccc3c(S(=O)(=O)Nc4ccccc4)ccc1c23,15.9%,?,?,-35.5%,1.1%,-6.2%
O=C(NCC(c1ccco1)S(=O)(=O)c1cccs1)c1ccccc1 (stereo not given),nt,-4.4%,nt,nt,nt,nt
Cn1cccc1C(=O)N1CCC2(CCCN(c3cccc(-c4ccccc4)c3)C2)CC1,nt,nt,-0.6%,15.0%,nt,nt
O=C(N/N=C/c1cn[nH]c1-c1ccc(F)cc1)c1ccncc1,14.1µM*,-4.2%,-8.7%,-12.6%,-1.6%,5.2%
